Results: the supplement of paper PMC8728848
This is one part of a sample in which the strongest signals are shown more often than they occur.

Key:
Experiment in all cases: glycan array binding signal (z-score within array); higher = stronger binding
Conditions in all cases: glycan notation: IUPAC condensed, linker removed
[1] = target: Fuc(a1-2)Gal(b1-4)Fuc(a1-3)]GlcNAc(b1-2)Man(a1-3)[Fuc(a1-2)Gal(b1-4)[Fuc(a1-3)]GlcNAc(b1-2)Man(a1-6)]Man(b1-4)GlcNAc(b1-4)GlcNAc
Outline: (§1)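 The binding signal is a Z-score computed within each array and averaged over linkers. Arrays of the same protein sequence at different concentrations or buffers were also averaged together. Data originate from 3228 arrays in the Consortium for Functional Glycomics database, kept only where the protein sequence was available.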

[2] = target: Fuc(a1-2)Gal(b1-4)GlcNAc(b1-2)Man(a1-3)[Fuc(a1-2)Gal(b1-4)GlcNAc(b1-2)Man(a1-6)]Man(b1-4)GlcNAc(b1-4)[Fuc(a1-6)]GlcNAc
Outline: as §1

[3] = target: Fuc(a1-2)Gal(b1-4)[Fuc(a1-3)]GlcNAc(b1-2)[Fuc(a1-2)Gal(b1-4)[Fuc(a1-3)]GlcNAc(b1-4)]Man(a1-3)[Fuc(a1-2)Gal(b1-4)[Fuc(a1-3)]GlcNAc(b1-2)Man(a1-6)]Man(b1-4)GlcNAc(b1-4)GlcNAc
Outline: as §1

[4] = target: Fuc(a1-2)Gal(b1-4)[Fuc(a1-3)]GlcNAc(b1-3)Gal(b1-4)[Fuc(a1-3)]GlcNAc(b1-3)Gal(b1-4)[Fuc(a1-3)]GlcNAc
Outline: as §1

[5] = target: Fuc(a1-2)Gal(b1-4)[Fuc(a1-3)]GlcNAc(b1-3)GalNAc
Outline: as §1

[6] = target: Fuc(a1-2)Gal3S(b1-4)GlcNAc
Outline: as §1

[7] = target: Fuc(a1-2)[Gal(a1-3)]Gal(b1-3)GalNAc
Outline: as §1

[8] = target: Fuc(a1-2)[Gal(a1-3)]Gal(b1-3)GlcNAc(b1-2)Man(a1-3)[Fuc(a1-2)[Gal(a1-3)]Gal(b1-3)GlcNAc(b1-2)Man(a1-6)]Man(b1-4)GlcNAc(b1-4)[Fuc(a1-6)]GlcNAc
Outline: as §1

[9] = target: Fuc(a1-2)[Gal(a1-3)]Gal(b1-4)GlcNAc
Outline: as §1

[10] = target: Fuc(a1-2)[Gal(a1-4)]Gal(b1-4)GlcNAc
Outline: as §1

[11] = target: Fuc(a1-2)[GalNAc(a1-3)]Gal(b1-4)GlcNAc(b1-3)Gal(b1-4)GlcNAc(b1-3)Gal(b1-4)GlcNAc
Outline: as §1

[12] = target: Gal(b1-3)GalNAc(b1-4)[Neu5Ac(a2-3)]Gal(b1-4)Glc
Outline: as §1

[13] = target: Gal(b1-3)[Neu5Ac(b2-6)]GalNAc
Outline: as §1

[14] = target: Gal(b1-4)GlcNAc(b1-2)Man(a1-3)[Gal(b1-4)GlcNAc(b1-2)Man(a1-6)][GlcNAc(b1-4)]Man(b1-4)GlcNAc(b1-4)[Fuc(a1-6)]GlcNAc
Outline: as §1

[15] = target: Gal(b1-4)GlcNAc(b1-3)Gal(b1-4)GlcNAc(b1-2)Man(a1-3)[Gal(b1-4)GlcNAc(b1-3)Gal(b1-4)GlcNAc(b1-2)Man(a1-6)]Man(b1-4)GlcNAc(b1-4)GlcNAc
Outline: as §1

[16] = target: Gal(b1-4)GlcNAc(b1-3)Gal(b1-4)GlcNAc(b1-2)Man(a1-3)[Gal(b1-4)GlcNAc(b1-3)Gal(b1-4)GlcNAc(b1-2)Man(a1-6)]Man(b1-4)GlcNAc(b1-4)[Fuc(a1-6)]GlcNAc
Outline: as §1

[17] = target: Gal3S(b1-3)GalNAc
Outline: as §1

[18] = target: Gal3S(b1-3)[Fuc(a1-4)]GlcNAc
Outline: as §1

[19] = target: Gal6S(b1-3)GlcNAc6S
Outline: as §1

[20] = target: Gal6S(b1-4)Glc
Outline: as §1

[21] = target: GalNAc3S(b1-4)GlcNAc3S
Outline: as §1

[22] = target: Glc(b1-4)Glc
Outline: as §1

[23] = target: GlcNAc(a1-4)Gal(b1-3)GlcNAc
Outline: as §1

[24] = target: GlcNAc(a1-4)Gal(b1-4)GlcNAc(b1-3)Gal(b1-4)Glc
Outline: as §1

[25] = target: GlcNAc(b1-2)[GlcNAc(b1-4)]Man(a1-3)[GlcNAc(b1-4)][GlcNAc(b1-2)[GlcNAc(b1-6)]Man(a1-6)]Man(b1-4)GlcNAc(b1-4)[Fuc(a1-6)]GlcNAc
Outline: as §1

[26] = target: GlcNAc(b1-3)Gal(b1-4)GlcNAc(b1-2)Man(a1-3)[GlcNAc(b1-3)Gal(b1-4)GlcNAc(b1-2)Man(a1-6)]Man(b1-4)GlcNAc(b1-4)GlcNAc
Outline: as §1

[27] = target: GlcNAc(b1-3)Gal(b1-4)GlcNAc(b1-3)Gal(b1-4)GlcNAc(b1-2)Man(a1-3)[GlcNAc(b1-3)Gal(b1-4)GlcNAc(b1-3)Gal(b1-4)GlcNAc(b1-2)Man(a1-6)]Man(b1-4)GlcNAc(b1-4)GlcNAc
Outline: as §1

[28] = target: GlcNAc(b1-3)Gal(b1-4)GlcNAc(b1-3)Gal(b1-4)GlcNAc(b1-3)Gal(b1-4)GlcNAc(b1-2)[GlcNAc(b1-3)Gal(b1-4)GlcNAc(b1-3)Gal(b1-4)GlcNAc(b1-3)Gal(b1-4)GlcNAc(b1-6)]Man(a1-6)[GlcNAc(b1-3)Gal(b1-4)GlcNAc(b1-3)Gal(b1-4)GlcNAc(b1-3)Gal(b1-4)GlcNAc(b1-2)Man(a1-3)]Man(b1-4)GlcNAc(b1-4)[Fuc(a1-6)]GlcNAc
Outline: as §1

[29] = target: GlcNAc(b1-4)[GlcNAc(b1-6)]GalNAc
Outline: as §1

[30] = target: Man(a1-3)[Man(a1-6)]Man(b1-4)GlcNAc(b1-4)GlcNAc
Outline: as §1

[31] = target: Neu5Ac(a2-3)Gal(b1-3)GalNAc(b1-4)[Neu5Ac(a2-3)]Gal(b1-4)Glc
Outline: as §1

[32] = target: Neu5Ac(a2-3)Gal(b1-3)GalNAc6S
Outline: as §1

[33] = target: Neu5Ac(a2-3)Gal(b1-3)GlcNAc(b1-2)Man(a1-3)[Neu5Ac(a2-3)Gal(b1-3)GlcNAc(b1-2)Man(a1-6)]Man(b1-4)GlcNAc(b1-4)GlcNAc
Outline: as §1

[34] = target: Neu5Ac(a2-3)Gal(b1-3)[GlcNAc(b1-6)]GalNAc
Outline: as §1

[35] = target: Neu5Ac(a2-3)Gal(b1-4)GlcNAc(b1-2)Man
Outline: as §1

[36] = target: Neu5Ac(a2-3)Gal(b1-4)GlcNAc(b1-3)Gal(b1-4)GlcNAc(b1-3)Gal(b1-4)GlcNAc(b1-2)Man(a1-3)[Neu5Ac(a2-3)Gal(b1-4)GlcNAc(b1-3)Gal(b1-4)GlcNAc(b1-3)Gal(b1-4)GlcNAc(b1-2)Man(a1-6)]GalNAc
Outline: as §1

[37] = target: Neu5Ac(a2-3)Gal(b1-4)GlcNAc(b1-3)Gal(b1-4)GlcNAc(b1-3)GalNAc
Outline: as §1

[38] = target: Neu5Ac(a2-3)Gal(b1-4)GlcNAc(b1-3)Gal(b1-4)[Fuc(a1-3)]GlcNAc
Outline: as §1

[39] = target: Neu5Ac(a2-3)Gal(b1-4)[Fuc(a1-3)]GlcNAc(b1-2)Man
Outline: as §1

[40] = target: Neu5Ac(a2-6)Gal(b1-4)GlcNAc(b1-2)Man(a1-3)[Neu5Ac(a2-3)Gal(b1-4)GlcNAc(b1-2)Man(a1-6)]Man(b1-4)GlcNAc(b1-4)GlcNAc
Outline: as §1

[41] = target: Neu5Ac(a2-6)Gal(b1-4)GlcNAc(b1-2)Man(a1-3)[Neu5Ac(a2-6)Gal(b1-4)GlcNAc(b1-2)Man(a1-6)]Man(b1-4)GlcNAc(b1-4)GlcNAc
Outline: as §1

[42] = target: Neu5Ac(a2-6)Gal(b1-4)GlcNAc(b1-2)Man(a1-6)[GlcNAc(b1-2)Man(a1-3)]Man(b1-4)GlcNAc(b1-4)GlcNAc
Outline: as §1

[43] = target: Neu5Ac(a2-6)Gal(b1-4)GlcNAc(b1-3)Gal(b1-4)GlcNAc(b1-2)Man(a1-3)[Neu5Ac(a2-6)Gal(b1-4)GlcNAc(b1-3)Gal(b1-4)GlcNAc(b1-2)Man(a1-6)]GalNAc
Outline: as §1

[44] = target: Neu5Ac(a2-6)Gal(b1-4)GlcNAc(b1-3)Gal(b1-4)GlcNAc(b1-3)[Neu5Ac(a2-6)Gal(b1-4)GlcNAc(b1-3)Gal(b1-4)GlcNAc(b1-6)]GalNAc
Outline: as §1

[45] = target: Neu5Ac(a2-6)GalNAc
Outline: as §1

[46] = target: Neu5Ac(a2-6)GalNAc(b1-4)GlcNAc
Outline: as §1

[47] = target: Neu5Ac(a2-8)Neu5Ac(a2-3)Gal(b1-4)Glc
Outline: as §1

[48] = target: Neu5Ac(a2-8)Neu5Ac(a2-3)[GalNAc(b1-4)]Gal(b1-4)Glc
Outline: as §1

B1: RsaA-N-term (Caulobacter crescentus), P35828 (protein)
chain: MAYTTAQLVTAYTNANLGKAPDAATTLTLDAYATQTQTGGLSDAAALTNTLKLVNSTTAVAIQTYQFFTGVAPSAAGLDFLVDSTTNTNDLNDAYYSKFAQENRFINFSINLATGAGAGATAFAAAYTGVSYAQTVATAYDKIIGNAVATAAGVDVAAAVAFLSRQANIDYLTAFVRANTPFTAAADIDLAVKAALIGTILNAATVSGIGGYATATAAMINDLSDGALSTDNAAGVNLFTAYPSSGVSGSTLSLTTGTDTLTGTANNDTFVAGEVAGDGSGWSHPQFEKGG
[1]
  glycan array binding signal (z-score): 5.97
[2]
  glycan array binding signal (z-score): 7.05
[3]
  glycan array binding signal (z-score): 2.4
[4]
  glycan array binding signal (z-score): -1.26
[5]
  glycan array binding signal (z-score): -0.298
[6]
  glycan array binding signal (z-score): -0.243
[7]
  glycan array binding signal (z-score): -0.328
[8]
  glycan array binding signal (z-score): -0.025
[9]
  glycan array binding signal (z-score): 1.14
[10]
  glycan array binding signal (z-score): -0.479
[11]
  glycan array binding signal (z-score): 0.016
[12]
  glycan array binding signal (z-score): -0.359
[13]
  glycan array binding signal (z-score): 0.215
[14]
  glycan array binding signal (z-score): -0.708
[15]
  glycan array binding signal (z-score): 3.15
[16]
  glycan array binding signal (z-score): 2.39
[17]
  glycan array binding signal (z-score): 1.7
[18]
  glycan array binding signal (z-score): -0.524
[19]
  glycan array binding signal (z-score): 3.01
[20]
  glycan array binding signal (z-score): -0.512
[21]
  glycan array binding signal (z-score): 0.081
[22]
  glycan array binding signal (z-score): -0.512
[23]
  glycan array binding signal (z-score): 0.008
[24]
  glycan array binding signal (z-score): -0.491
[25]
  glycan array binding signal (z-score): 0.317
[26]
  glycan array binding signal (z-score): 2.18
[27]
  glycan array binding signal (z-score): 2.59
[28]
  glycan array binding signal (z-score): 0.217
[29]
  glycan array binding signal (z-score): -0.221
[30]
  glycan array binding signal (z-score): 0.174
[31]
  glycan array binding signal (z-score): -1.29
[32]
  glycan array binding signal (z-score): 0.427
[33]
  glycan array binding signal (z-score): 7.19
[34]
  glycan array binding signal (z-score): -1.21
[35]
  glycan array binding signal (z-score): 2.51
[36]
  glycan array binding signal (z-score): -0.725
[37]
  glycan array binding signal (z-score): -1.2
[38]
  glycan array binding signal (z-score): -0.112
[39]
  glycan array binding signal (z-score): 0.103
[40]
  glycan array binding signal (z-score): 2.79
[41]
  glycan array binding signal (z-score): 0.398
[42]
  glycan array binding signal (z-score): 0.365
[43]
  glycan array binding signal (z-score): -1.33
[44]
  glycan array binding signal (z-score): -0.68
[45]
  glycan array binding signal (z-score): 2.17
[46]
  glycan array binding signal (z-score): -0.593
[47]
  glycan array binding signal (z-score): -0.815
[48]
  glycan array binding signal (z-score): -0.001
